HCV inh = qHTS Assay for Inhibitors of Hepatitis C Virus (HCV) | 340,000 tested, 3.4% active | Huh7.5.1 HCVcc-Cre infection, luciferase reporter, 44 h | Potency, µM (titrated, usually from 41.8 µM), inactives show at the top dose activity change, negative = inhibition, actives largely listed as inhibitors; active = well fitted inhibition curve with a large enough effect; inconclusive = small, poorly fitted or top-dose-only effect, or another doubt; inactive = no such curve, though single readings can be large or run the other way; also: potency is read from the fitted curve at half-maximal effect
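After 44 h co-culture of compound, cells and HCVcc-Cre (~0.5 moi), substrate is added for 15 min at room temperature and luciferase measured over 15 sec. Cells were seeded at 1,000/well and pre-cultured 4 h.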
LASV entry inh = qHTS for Inhibitors of binding or entry into cells for Lassa Virus | Lassa virus pseudotype entry inhibition, cell reporter | Potency, µM (doses to about 37.9 µM), without a hit: top-dose activity change, negative = inhibition, hits mostly inhibitors | 300,000 tested, 1.2% active | AID 540256, 2011; calls by dose curve; tested in HEK293 cells; also: potency is read from the fitted curve at half-maximal effect; nearly all actives have a fitted effect of over 50% in size
HCMV antiviral = qHTS Assay for inhibitors of the human cytomegalovirus (HCMV). AID 1259415, 2018. HFF cells, HCMV-luciferase reporter, 72 h; stronger effect = lower value. activity change, negative = inhibition, % at 57.5 µM. 410,000 tested, 4.5% active; in the data active = activity change below about -60%; inconclusive = no clear call, values can overlap the other calls; inactive = above about -39%
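Two-dose cell screen: HFF monolayers treated with compounds and infected with luciferase-expressing HCMV at 1 PFU/cell, 72 h at 37C, then lysed for luciferase measurement.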
Marburg entry inh = qHTS for inhibitors of binding or entry into cells for Marburg Virus; Marburg virus pseudotyped entry inhibition, cell reporter; 300,000 tested, 1.8% active; AID 540276, 2011; Potency, µM (titrated, usually from 37.8 µM), for inactives: at the top dose activity change, negative = inhibition, most hits filed as inhibitors; calls by dose curve; tested in HEK293 cells; also: potency is read from the fitted curve at half-maximal effect
FMDV antiviral = High Throughput Screening for Foot and Mouth Disease Virus Antivirals; Potency, µM (titrated, usually from 57.9 µM), for the others: at the highest dose activity change, negative = inhibition, usual class: inhibitors; 410,000 tested, 1.2% active; FMDV antiviral cell-based qHTS; calls by dose curve; tested in HEK293T cells; also: read-out not given here; potency is read from the fitted curve at half-maximal effect; nearly all actives have a fitted effect of over 45% in size
An asterisk follows results filed as active; ? = inconclusive; · = no result shown; ! = not active in a repeat; [ ] = another dose, or the depositor's remark. Shown are actives, neighbours in structure and some others; about 7.9% of the full set was active somewhere. % is scaled to controls: 0 for no effect and ±100 for the full control effect.

SMILES | HCV inh | LASV entry inh | HCMV antiviral | Marburg entry inh | FMDV antiviral
O=C(/C(=C/O)N=Nc1ccccc1)c1ccc(Cl)cc1 | ? | ? | -38 | ? | ?
Cc1ccc(Oc2nc(C(F)(F)F)nc3ccccc23)cc1 | -1% | 8% | -69* | 4% | -27%
CC(=O)c1c(C)[nH]c(C(=O)Nc2ccc(Cl)c(S(=O)(=O)N(C)C)c2)c1C | ? | · | 101 | · | 33%
COc1cccc(-c2nn3c(=O)cc(CN4CCN(C(=O)COc5ccccc5C)CC4)nc3s2)c1 | · | 18%[46.1 µM] | 13 | · | 3.5µM*
O=C(NC(=S)Nc1nc(-c2ccc([N+](=O)[O-])cc2)cs1)c1ccco1 | -4% | 12% | -84* | -17% | 8%
COc1ccc(-c2c([C@H]3[C@H]4C=CC[C@@H](C)[C@@H]4C(=O)N3Cc3ccccc3)ccc3ccccc23)cc1 | 7.1µM* | · | ? | · | ?
Cc1cc(Cl)ccc1NC(=O)c1cc2ccccn2n1 | · | ? | 53 | · | -5%
O=C(c1ccc(N2CCC(NCCCn3ncc4ccccc43)CC2)cc1)N1CCc2ccccc2C1 | · | · | · | · | 0%
COc1ccccc1S(=O)(=O)Cc1ccc(C(=O)N2CCN(c3ccccc3)CC2)o1 | -14% | 5% | -27 | -19% | ?
O=C(Nc1ccc(NC(=O)c2cc3ccccc3o2)cc1)c1ccccc1 | · | 5%[46.1 µM] | 3 | · | -13%
CC(=NCCN1CCOCC1)C1=C(O)c2ccccc2C1=O | 6% | 18% | -102* | ? | 19%
Cn1c(=O)c2c(nc(Oc3ccc4c(c3)OCO4)n2Cc2ccc(F)cc2)n(C)c1=O | 13% | -22% | -21 | 18% | -4%
CC(=O)Nc1nonc1-c1nnc(SCc2ccc(Cl)cc2)n1C | · | -6%[46.1 µM] | -14 | -1%[46.1 µM] | -6%
O=C(NCc1ccccc1)C1Cc2c(-c3cccc(F)c3)ccnc2O1 (stereo unspecified) | · | · | -69* | · | -6%
CC(C)c1ccc(NC2CCCN(C(=O)c3ccoc3)C2)cc1 (stereo unspecified) | ? | · | 0 | · | -6%
COc1ccc(C(=O)C(Nc2ccccc2)C(=O)Nc2ccc3ccccc3c2)cc1 (stereo unspecified) | · | · | 51 | · | ·
Cc1noc2ncnc(N3CCCC(C(=O)NC(C)C)C3)c12 (stereo unspecified) | · | 16%[46.1 µM] | -5 | · | -16%
Cc1cc2ccccc2c(=O)n1CC(=O)N(C)c1ccc(F)cc1 | 7% | -2% | -103* | -15% | 1%
O=C(Nc1ccc(Cl)c(Cl)c1)c1ccc(Cn2cc(Cl)cn2)cc1 | ? | · | -24 | 1% | 24%
CCCn1c(=O)c2sccc2n2c(CCCC(=O)N3CCN(c4ccc(OC)cc4)CC3)nnc12 | · | 13%[46.1 µM] | ? | · | -18%
C[C@H](O)[C@@H]1CN2CCc3c([nH]c4ccc(-c5ccc6c(c5)OCO6)cc34)[C@@H]2C[C@@H]1N(C)C(=O)Nc1ccc(F)cc1 | · | · | -102* | · | ?
CC(C)(C)n1nnnc1C(C1CC1)N1C(=O)C(=O)c2ccccc21 (stereo unspecified) | · | · | -77* | · | ·
NS(=O)(=O)c1ccc(NC2=CC(=O)C(=O)c3ccccc32)cc1 | 16µM* | 0%[46.1 µM] | 50 | 5%[46.1 µM] | 25µM*
Cc1ccc(NC(=O)Cn2ncn3c(cc4ccccc43)c2=O)cc1C | · | · | 7 | 13µM* | 6%
CCOc1ccc(-c2nc(Cn3c(=O)cc(C)c4c(C)nn(-c5ccc(C)cc5)c43)c(C)o2)cc1 | · | 14%[46.1 µM] | 27 | · | 36%
SMILES | HCV inh | LASV entry inh | HCMV antiviral | Marburg entry inh | FMDV antiviral
CCOC(=O)/C=c1/s/c(=C/c2ccc3cc(OC)ccc3c2)c(=O)n1CC(=O)NCC1CCCO1 (stereo unspecified) | ? | -17%[46.1 µM] | -32 | -4%[46.1 µM] | -20%
COc1ccc(N(C)S(=O)(=O)c2cccc(C(=O)Nc3ccc4c(c3)OCCO4)c2)cc1 | 10µM* | ? | 97 | 10µM* | -10%
Cc1nnc(Oc2ccc([N+](=O)[O-])cc2)c2ccccc12 | -2% | · | -96* | · | 43%
CSc1ccc(-c2sc(Nc3cccc4ccccc34)n[n+]2-c2ccccc2)cc1 | 8.9µM* | · | -15 | · | 10%
CCOC(=O)c1cccc(NC(=O)c2ccc3nc(CCc4ccccc4)oc3c2)c1 | · | 16%[46.1 µM] | 33 | · | -11%
CCc1ccc(CNC(=O)c2ccc3nc(C(C)C)oc3c2)cc1 | · | -7%[46.1 µM] | -10 | · | -2%
CCOC(=O)C1CCCN(C(=O)C2CCN(Cc3nc(-c4ccc(Cl)cc4)oc3C)CC2)C1 (stereo unspecified) | 11µM* | · | -25 | · | ?
CC1CCN(C(=O)CSCC(=O)Nc2nc(-c3cccs3)cs2)CC1 | -2% | · | 3 | · | -16%
N#Cc1c(NCCCO)nc(NCc2ccccc2)c2c1CCN(Cc1ccccc1)C2 | 11µM* | ? | 23 | ? | -10%
O=C(Nc1ccc(N2CCN(C(=O)c3ccco3)CC2)cc1)c1cc(Br)ccc1Cl | ? | ? | -33 | 10µM* | ?
CCC(C(=O)OCC(=O)C1(O)CCC2C3CCC4=CC(=O)CCC4(C)C3C(O)CC21C)C(C)C (stereo unspecified) | ? | ? | 32 | ? | 20µM*
Nc1ccc(S(=O)(=O)O)cn1 | ? | ? | -69*! | ? | -24%
CCCCNC(=O)c1ccc(CS(=O)(=O)c2ccc(C)cc2)o1 | 8% | 16µM* | -20 | ? | -10%
COc1ccc(C)cc1NC(=O)CN(c1cc(C(F)(F)F)ccc1Cl)S(C)(=O)=O | · | -8%[46.1 µM] | -9 | ? | 2%
CCN(CC)CCN1c2ccccc2Sc2ccccc21 | · | ? | 21 | ? | -18%
COc1ccc(NC(=O)CSc2ccc(-c3sc(C)nc3C)nn2)cc1 | ? | ? | 31 | 4% | ?
COc1cc(C(=O)Nc2ccc(S(=O)(=O)N3CCc4ccccc43)cc2)cc(OC)c1OC | 14µM* | -19% | 10 | 12µM* | 2%
Cc1cc(C)c(C(=O)/C=C/c2cccs2)c(=O)[nH]1 | -14% | · | -64* | · | 36%
COc1ccc(-c2coc3c(C(=O)NCC4CCOCC4)cccc23)c(C)c1 | · | · | -61* | · | ?
Cn1c(C(=O)N2CCCC(C(=O)NCc3cccs3)C2)cc2sccc21 (stereo unspecified) | -16% | 0% | 15 | -3% | ·
CCSc1nc(N2CCOCC2)c2c(c1C#N)CCCC2 | -20% | 0% | -40 | -24%[46.1 µM] | ?
COc1ccc(C(=O)NC(=S)NNC(=O)c2ccc(NC(=O)C(C)C)cc2)cc1 | 16µM* | ? | 0 | ? | -3%
Cn1cccc1/C=C1\SC(=Nc2ccc(O)cc2)NC1=O | ? | · | -77* | · | 36%
CCCC/C(O)=C1\C(=O)CCCC1=NCCc1c(C)[nH]c2ccc(OC)cc12 | -22% | ? | -21 | 8.9µM* | -4%
CCOc1cccc(CN2CCCC(N3CCN(c4cccc(Cl)c4)CC3)C2)c1O (stereo unspecified) | -12% | -1%[46.1 µM] | 49 | ? | -24%
Nc1ccccc1S(=O)(=O)NCCCCc1ccccc1 | -5% | · | -100* | · | 25%
Cc1nc2sccn2c1CN1CCOc2ccc(CN3CCN(c4ccc(F)cc4)CC3)cc2C1 | · | · | · | · | 8.9µM*
